Active and inactive are the calls of the source.
Key:
[1] = system: Plasmodium falciparum Sir2 (PF13_0152, Sir2A); assay: Plasmodium falciparum Sir2A binding compounds – biochemical, small-molecule microarray, 635 nm fluorescence, primary screen (AID 1098); details: fluorescence 635 nm, higher = more signal;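 note: score merges spot fluorescence intensity with its signal-to-noise ratio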
[2] = probe aDKK1 binding to arrayed compounds – biochemical, biotinylated probe, 635/667 nm fluorescence, primary screen (AID 1099); details: small-molecule microarray, higher = more signal;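 note: score merges 667nm spot fluorescence with signal to noise across triplicate slides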
[3] = probe aCHRDL2 binding to arrayed compounds – biochemical, biotinylated probe, 635/667 nm fluorescence, primary screen (AID 1100); details: small-molecule microarray, higher = more signal
[4] = change in splice reporter luminescence, either direction, cell-based, HEK293, spliceosome inhibition project, primary screen (AID 1101); details: HEK293 splicing luciferase reporter, 24 h, higher = more signal, called active from +8 up or from −8 down;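 note: HEK293 cells carrying a splicing-competent luciferase reporter gene; test concentration not given here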
[5] = target: Fibroblast growth factor 10 (Homo sapiens) (UniProt O15520); assay: compounds binding fibroblast growth factor 10 – biochemical, small-molecule microarray, 635 nm fluorescence, primary screen (AID 1102); details: FGF10 binding, fluorescence 635 nm, higher = more signal
Sequence of Fibroblast growth factor 10 (Homo sapiens) (O15520 whole entry, looked up): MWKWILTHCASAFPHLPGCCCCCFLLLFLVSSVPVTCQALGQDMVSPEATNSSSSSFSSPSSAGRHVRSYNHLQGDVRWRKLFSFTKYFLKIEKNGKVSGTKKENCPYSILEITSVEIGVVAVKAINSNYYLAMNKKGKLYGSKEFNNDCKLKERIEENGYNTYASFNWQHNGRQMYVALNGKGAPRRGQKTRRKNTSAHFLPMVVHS

[6] = system: glycogen synthase kinase-3 (GSK3A per assay name; protocol says GSK3B); assay: compounds binding glycogen synthase kinase-3 – biochemical, small-molecule microarray, 635 nm fluorescence, GSK3A, primary screen (AID 1103); details: fluorescence 635 nm, higher = more signal; note: the record names both GSK3A and GSK3B
[7] = target: Epidermal growth factor receptor (Homo sapiens) (UniProt P00533); assay: compounds binding epidermal growth factor receptor – biochemical, small-molecule microarray, 635 nm fluorescence, primary screen (AID 1104); details: EGFR binding, higher = more signal;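 note: score merges 667 nm emission intensity with spot signal to noise over triplicate slides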
Sequence of Epidermal growth factor receptor (Homo sapiens) (P00533 whole entry, looked up): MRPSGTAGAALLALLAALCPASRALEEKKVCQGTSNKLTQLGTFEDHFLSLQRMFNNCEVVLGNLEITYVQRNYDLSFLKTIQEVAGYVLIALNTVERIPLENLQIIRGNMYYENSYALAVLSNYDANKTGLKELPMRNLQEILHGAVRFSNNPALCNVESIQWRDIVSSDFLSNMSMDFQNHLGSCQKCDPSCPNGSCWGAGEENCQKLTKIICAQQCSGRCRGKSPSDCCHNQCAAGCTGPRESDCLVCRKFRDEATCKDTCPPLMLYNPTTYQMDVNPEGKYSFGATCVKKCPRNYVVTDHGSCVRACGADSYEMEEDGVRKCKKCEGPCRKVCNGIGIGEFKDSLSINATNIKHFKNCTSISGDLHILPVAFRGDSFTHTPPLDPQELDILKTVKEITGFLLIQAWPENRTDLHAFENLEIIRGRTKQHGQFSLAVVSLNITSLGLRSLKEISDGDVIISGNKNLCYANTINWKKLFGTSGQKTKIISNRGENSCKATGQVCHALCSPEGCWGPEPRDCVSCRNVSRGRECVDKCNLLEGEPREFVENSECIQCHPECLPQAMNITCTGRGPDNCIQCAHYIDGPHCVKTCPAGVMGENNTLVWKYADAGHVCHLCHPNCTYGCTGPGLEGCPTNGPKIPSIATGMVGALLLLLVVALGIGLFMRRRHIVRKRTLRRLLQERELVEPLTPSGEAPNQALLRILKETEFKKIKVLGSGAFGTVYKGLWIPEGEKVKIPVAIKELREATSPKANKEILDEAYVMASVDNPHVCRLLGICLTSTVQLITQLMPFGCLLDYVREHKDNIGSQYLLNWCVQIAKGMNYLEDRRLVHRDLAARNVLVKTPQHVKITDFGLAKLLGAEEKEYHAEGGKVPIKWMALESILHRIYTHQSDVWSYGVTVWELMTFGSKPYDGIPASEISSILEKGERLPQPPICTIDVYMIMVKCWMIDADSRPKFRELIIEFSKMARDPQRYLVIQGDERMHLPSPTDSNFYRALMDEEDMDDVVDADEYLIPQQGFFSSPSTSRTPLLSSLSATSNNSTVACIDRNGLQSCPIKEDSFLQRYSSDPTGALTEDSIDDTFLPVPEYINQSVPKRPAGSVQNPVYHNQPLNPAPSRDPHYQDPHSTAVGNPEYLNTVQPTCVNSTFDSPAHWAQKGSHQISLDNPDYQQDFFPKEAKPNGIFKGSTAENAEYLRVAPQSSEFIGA

[8] = target: Follistatin-related protein 3 (Homo sapiens) (UniProt O95633); assay: compounds binding follistatin-related protein 3 – biochemical, small-molecule microarray, 635 nm fluorescence, primary screen (AID 1105); details: FSTL3 binding, higher = more signal;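 note: score merges emission near 667 nm and signal to noise per printed spot across three slides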
Sequence of Follistatin-related protein 3 (Homo sapiens) (O95633 whole entry, looked up): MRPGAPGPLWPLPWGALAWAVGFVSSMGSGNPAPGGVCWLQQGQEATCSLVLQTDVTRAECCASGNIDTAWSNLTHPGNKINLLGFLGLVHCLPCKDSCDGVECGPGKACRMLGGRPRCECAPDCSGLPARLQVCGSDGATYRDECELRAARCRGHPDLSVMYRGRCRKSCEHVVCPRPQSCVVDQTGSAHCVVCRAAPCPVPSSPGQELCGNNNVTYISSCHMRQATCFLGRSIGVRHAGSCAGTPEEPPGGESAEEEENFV

[9] = target: Dickkopf-related protein 1 (Homo sapiens) (UniProt O94907); assay: small molecules binding DKK1 protein – biochemical, small-molecule microarray, 635 nm fluorescence scan, primary screen (AID 1106); details: higher = more signal;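 note: score merges emission near 667 nm with signal to noise over three replicate slides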
Sequence of Dickkopf-related protein 1 (Homo sapiens) (O94907 whole entry, looked up): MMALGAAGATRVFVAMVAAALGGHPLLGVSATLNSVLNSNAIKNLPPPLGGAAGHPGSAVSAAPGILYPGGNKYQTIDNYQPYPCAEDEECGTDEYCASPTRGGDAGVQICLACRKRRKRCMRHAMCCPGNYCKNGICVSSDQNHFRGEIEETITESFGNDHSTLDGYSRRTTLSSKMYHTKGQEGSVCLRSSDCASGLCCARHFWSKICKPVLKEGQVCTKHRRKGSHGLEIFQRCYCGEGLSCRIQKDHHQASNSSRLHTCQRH

[10] = system: Inhibin beta A chain (activin A); assay: small molecules binding activin A – biochemical, small-molecule microarray, 635 nm fluorescence scan, primary screen (AID 1107); details: INHBA, higher = more signal;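 note: mouse activin A protein probed at 4.33 µg/mL on printed slides; score merges bound-protein fluorescence near 667 nm with spot signal-to-noise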
[11] = system: Human papillomavirus type 1a protein E7 (residues 44-93); assay: small molecules binding HPV E7 44-93 – biochemical, small-molecule microarray, residues 44-93, 635 nm fluorescence, primary screen (AID 1108); details: fluorescence 635 nm, higher = more signal;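 note: E7 fragment applied at 1 µg/mL in TBST for 1 h at 4 C; score combines spot fluorescence with its signal to noise ratio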
[12] = hepatitis C replication reporter changes, two-sided – Huh7 cells, luciferase reporter, HCV replication inhibitor project, primary screen (AID 1109); details: Huh7 HCV replicon luciferase reporter, 48 h; higher = more signal;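 note: huh7 hepatoma cells harbouring a luciferase neomycin HCV replicon reporter; luciferase luminescence as measure of HCV replicon replication; test concentration not given here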
[13] = target: Left-right determination factor 2 (Homo sapiens) (UniProt O00292); assay: small molecules binding LEFTY2 protein – biochemical, small-molecule microarray, 635 nm fluorescence scan, primary screen (AID 1110); details: higher = more signal
Sequence of Left-right determination factor 2 (Homo sapiens) (O00292 whole entry, looked up): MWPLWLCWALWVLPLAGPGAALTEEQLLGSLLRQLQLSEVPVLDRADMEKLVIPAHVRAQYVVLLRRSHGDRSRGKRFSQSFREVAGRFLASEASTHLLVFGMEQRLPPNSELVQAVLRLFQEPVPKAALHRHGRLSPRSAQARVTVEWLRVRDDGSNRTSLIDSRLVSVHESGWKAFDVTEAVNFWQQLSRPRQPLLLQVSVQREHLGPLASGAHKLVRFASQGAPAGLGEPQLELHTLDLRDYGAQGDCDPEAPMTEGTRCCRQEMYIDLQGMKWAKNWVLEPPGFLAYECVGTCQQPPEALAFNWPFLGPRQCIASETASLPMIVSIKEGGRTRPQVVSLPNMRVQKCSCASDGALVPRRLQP

[14] = target: Calmodulin-1 (Homo sapiens) (UniProt P0DP23); assay: small molecules binding calmodulin-1 with EGTA – biochemical, small-molecule microarray, Cy5-labelled CALM1, profiling panel (AID 1111); details: Cy5-CALM1 binding fluorescence, higher = more signal;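 note: labelled calmodulin applied in Tris saline Tween buffer holding calcium plus EGTA and DTT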
[15] = target: Calmodulin-1 (Homo sapiens) (UniProt P0DP23); assay: small molecules binding Ca-loaded calmodulin-1 – biochemical, small-molecule microarray, Cy5-labelled CALM1, plus calcium, artefact control for SMM control-protein annotation, profiling panel (AID 1112); details: Cy5-CALM1 binding fluorescence, higher = more signal;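 note: score merges spot fluorescence with signal to noise from triplicate slides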
[16] = probe aWnt5a binding to arrayed compounds – biochemical, biotinylated probe, 635/667 nm fluorescence, primary screen (AID 1113); details: small-molecule microarray, higher = more signal;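 note: score merges 667 nm fluorescence intensity with signal-to-noise per printed feature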
[17] = probe aShh binding to arrayed compounds – biochemical, biotinylated probe, 635/667 nm fluorescence, primary screen (AID 1114); details: small-molecule microarray, higher = more signal;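 note: probe is biotin-labelled aShh protein from a stem cell growth factor screen; measures binding of labelled protein to compounds printed on the slide; score merges feature fluorescence at 667 nm with signal-to-noise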
[18] = probe aNog binding to arrayed compounds – biochemical, biotinylated probe, 635/667 nm fluorescence, primary screen (AID 1115); details: small-molecule microarray, higher = more signal;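 note: probe is biotinylated aNog protein used at 0.15 µg/mL for 1 h at 4 C; z-score combines 667 nm fluorescence of each spot with its signal to noise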
[19] = target: Torsin-1A-interacting protein 1 (Homo sapiens) (UniProt Q5JTV8); assay: compound microarray binding of lysate hLAP1 – cell lysate, small-molecule microarray, COS7 lysate, 635/667 nm fluorescence, primary screen (AID 1116); details: 635 nm fluorescence, higher = more signal
Sequence of Torsin-1A-interacting protein 1 (Homo sapiens) (Q5JTV8 whole entry, looked up): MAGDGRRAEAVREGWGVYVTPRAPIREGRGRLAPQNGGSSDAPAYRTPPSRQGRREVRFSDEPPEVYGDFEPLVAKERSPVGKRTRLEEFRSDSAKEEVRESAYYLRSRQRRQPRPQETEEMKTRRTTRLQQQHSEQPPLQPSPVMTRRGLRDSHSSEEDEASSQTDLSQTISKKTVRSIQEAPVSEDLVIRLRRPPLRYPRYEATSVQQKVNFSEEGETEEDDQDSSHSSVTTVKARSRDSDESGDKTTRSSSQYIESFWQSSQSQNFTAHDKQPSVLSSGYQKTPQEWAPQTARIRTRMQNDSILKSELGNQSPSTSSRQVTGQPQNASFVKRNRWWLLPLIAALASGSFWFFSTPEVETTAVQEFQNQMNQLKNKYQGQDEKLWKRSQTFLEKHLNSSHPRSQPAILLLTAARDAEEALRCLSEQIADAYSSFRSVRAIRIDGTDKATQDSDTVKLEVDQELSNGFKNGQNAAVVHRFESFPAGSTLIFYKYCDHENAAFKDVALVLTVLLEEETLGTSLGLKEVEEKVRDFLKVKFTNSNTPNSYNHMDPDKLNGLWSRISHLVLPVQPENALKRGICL

[20] = target: Alpha-bungarotoxin (Bungarus multicinctus) (UniProt P60615); assay: compounds binding labelled alpha-BTX control protein – biochemical, small-molecule microarray, Alexa647 label, 635/667 nm fluorescence, artefact control for SMM control protein annotation, profiling panel (AID 1117); details: alpha-BTX-A647 binding fluorescence, higher = more signal
Sequence of Alpha-bungarotoxin (Bungarus multicinctus) (P60615 whole entry, looked up): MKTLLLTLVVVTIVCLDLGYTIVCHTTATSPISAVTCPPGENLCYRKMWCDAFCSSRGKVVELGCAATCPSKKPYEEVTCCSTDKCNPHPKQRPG

SMILES	composite z-score [1]	composite z-score [2]	composite z-score [3]	z-score [4]	composite z-score [5]	composite z-score [6]	composite z-score [7]	composite z-score [8]	composite z-score [9]	composite z-score [10]	composite z-score [11]	z-score [12]	composite z-score [13]	composite z-score [14]	composite z-score [15]	composite z-score [16]	composite z-score [17]	composite z-score [18]	composite z-score [19]	composite z-score [20]
C=C(COC)/C(=C/C[C@@H](OC(=O)c1ccncc1)c1ccc(CO)o1)c1cc(C(=O)OC)ccc1OC	1.2	0.0709	-0.623	0.804 (inactive)	1.47	1.15	1.06	1.48	1.27	1.03	1.4	-0.557	1.44	0.209	-0.708	0.0077	-0.138	-0.18	0.877	0.702
[N-]=[N+]=NCc1ccccc1C[C@]1(C(=O)N2CCCCC2)N=C(c2ccc(OCCCO)cc2)O[C@H]1c1ccccc1N=[N+]=[N-]	0.711	1.1	1.19	-1.01 (inactive)	0.55	0.998	0.26	0.308	-0.5	1.36	1.41	-2.92	0.0928	1.43	0.587	0.171	0.417	1.03	1.85	1.45
C=CCC(OC(C)=O)[C@@H]1[C@@H](N(Cc2ccc(-c3ccccc3)cc2)C(=O)c2cccc3ccccc23)c2cc(OCCCO)ccc2N1C(=O)c1ccc(-c2ccccc2)cc1 (stereo not given in full)	-0.333	0.4	0.672	-1.05 (inactive)	0.164	0.366	-0.192	0.269	-0.111	1.09	0.431	-0.133	-0.351	0.468	0.553	-0.187	-0.0793	-0.443	0.951	0.445
O=C1C[C@]2(c3ccc([N+](=O)[O-])cc3)C(=O)N(CC(F)(F)F)c3cc(CO)ccc3[C@H]2N1C1CCCCC1	-0.535	0.246	0.564	0.465 (inactive)	-0.431	-0.161	-1.1	-0.883	-0.906	0.23	-0.83	0.909	-1.34	-0.74	-0.624	-0.103	-0.221	-0.495	-0.555	-0.605
C=C[C@H](CO)NS(=O)(=O)c1ccc(Br)cc1	0.54	0.867	-0.54	-0.0902 (inactive)	0.335	0.526	0.393	0.695	0.751	0.84	1.05	0.109	0.375	0.158	-0.268	-0.096	-0.2	-0.266	0.306	0.275
CCCCCCc1nc(-c2ccc(OC)nc2)cc2c1[Si](C(C)C)(C(C)C)O[C@H]2c1ccccc1	1.33	-0.0653	-0.459	-0.0107 (inactive)	0.289	-0.0539	0.31	0.633	0.117	0.318	-0.103	-0.657	0.28	-0.0918	0.176	-0.176	0.108	-0.234	-0.476	0.0237
COc1ccccc1CN1C(=O)c2ccccc2[C@@H](C(=O)NC2CC2)[C@@H]1c1ccc(CO)cc1	0.743	0.667	0.556	0.0463 (inactive)	1.27	1.28	0.521	1.44	1.23	0.633	0.0772	-1.3	0.57	0.522	-0.779	-0.0512	0.257	-0.519	0.0469	1.3
CCCC#C[Si](O[C@H](CC)c1cn(Cc2cccc(Cl)c2)nn1)(C(C)C)C(C)C	0.377	-0.23	-0.45	-1.01 (inactive)	1.11	1.05	0.484	0.566	0.52	-0.121	1.3	-0.113	0.431	0.0375	0.169	-0.0944	-0.153	-0.307	0.545	-0.2
COC(=O)c1c(CC[C@@H](CO)NC(=O)NCCn2cc(C3(O)CCCC3)nn2)oc(C(C)=O)c1C(=O)OC	0.546	-0.147	-0.26	-0.152 (inactive)	-0.0339	-0.0275	0.218	-0.234	0.0587	0.129	-0.0133	-0.674	-0.0138	-0.19	-0.732	-0.169	-0.195	-0.158	0.331	0.139
O=C(NCCN1CCOCC1)C1N=C(c2ccc(OCCCO)cc2)N(c2ccccc2)O1 (stereo not given)	0.439	0.273	0.766	-0.764 (inactive)	1.56	1.08	0.837	0.751	0.915	0.145	0.694	0.289	1.08	0.745	-0.177	0.139	-0.0457	0.05	1.68	1.55
C=C(/C(=C/C[C@H](OC(C)=O)c1ccc(CO)o1)c1cc(C(=O)OC)ccc1OC)C(C)C	-0.415	-0.0153	-0.0899	-0.0448 (inactive)	0.505	-0.196	-0.455	0.397	0.0625	0.463	-0.3	-2.22	-0.183	-0.0278	-0.061	-0.0506	0.318	0.168	0.0916	-0.829
C[N+](C)(C)CCCCNC(=O)[C@@H]1C[C@@H]2C(=O)N[C@@H](Cc3ccccc3)C(=O)N2[C@@H]1c1cccc(OCCO)c1	1.32	-0.0907	0.361	-0.379 (inactive)	0.849	-0.494	-0.35	0.683	1.49	-0.15	-1.03	-0.759	0.633	-0.985	0.18	-0.178	-0.0146	-0.12	0.0849	-0.671
O=C1N(Cc2ccccc2)c2ccccc2[C@@H]2OC(c3ccc(OCCCO)cc3)=N[C@]12CCS(=O)(=O)c1ccccc1	0.833	0.562	0.78	1.2 (inactive)	0.17	0.251	-0.24	0.0891	0.0435	1.07	1.38	-1.38	0.274	1.61	0.246	0.0279	-0.0575	-0.807	0.655	1.48
CCCC=C(CCC)[C@@H](NC(=O)c1cccs1)c1ccc(C(F)(F)F)cc1	0.119	0.607	0.406	-2.16 (inactive)	0.36	1.25	0.569	0.857	-0.568	0.454	1.17	-0.668	1.16	1.48	0.522	0.0546	0.336	1.15	1.27	0.734
CCOC(=O)C[C@H]1[C@H](OC(=O)c2ccc(C(=O)c3ccccc3)cc2)[C@@H](NC(=O)c2ccccc2)c2cc(OCCCO)ccc2N1C(=O)Cc1ccc(OC)cc1	-0.0032	0.234	0.586	0.0989 (inactive)	0.131	0.0916	0.285	0.0514	-0.0269	0.811	0.525	-0.283	0.366	0.0941	-0.222	-0.107	-0.195	-0.205	0.738	0.178

From PubChem BioAssay
